9 molecules from PubChem BioAssay (NCI) can be followed below.

Several values for one entry are separate records, joined by “and”; a condition that tells them apart may be missing. Equal values may be shown once. Compounds without any hit were thinned out: in the full panel of roughly 79,000, 15% have a hit. Some compounds were tested as several samples or in several runs, with calls that do not always agree. Activity calls are given as the source filed them. No stated cut-off is given here; in the data, active means growth inhibition above about 70%; inactive means the rest.

Test [1] in a line: NCI Yeast Anticancer Drug Screen. Data for the rad50 strain (AID 155).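 Further: 0% = growth of vehicle-only cultures of the same strain.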 The settings on record: S. cerevisiae rad50 strain growth inhibition, stronger effect = higher value. In short, it runs like this: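 A DNA repair-deficient yeast mutant serves as the test organism; compound-induced growth inhibition is calculated against vehicle-treated cells.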
Test [2] in a line: NCI Yeast Anticancer Drug Screen. Data for the mec2-1 strain (AID 157). The note with it: S. cerevisiae mec2-1 strain, stronger effect = higher value. In short, it runs like this:
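Strain: mec2-1 (DNA repair/cell cycle alteration). Compound exposure, then growth measured; inhibition expressed relative to vehicle.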

Test [3] is described as follows: NCI Yeast Anticancer Drug Screen. Data for the sgs1 mgt1 strain (AID 161).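 Further: 0% = growth of cultures given vehicle only.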 The note with it: S. cerevisiae sgs1 mgt1 strain, stronger effect = higher value. Summed up:
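Mutant yeast exposed to compound; growth scored against vehicle-only wells.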

A short description of test [4]: NCI Yeast Anticancer Drug Screen. Data for the cln2 rad14 strain (AID 165).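 Further: 0% = growth equal to vehicle treated cultures.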 The settings on record: S. cerevisiae cln2 rad14 strain, stronger effect = higher value. In short, it runs like this: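 Compounds are applied to the cln2 rad14 yeast strain, and growth is then compared with that of vehicle-treated cultures to give inhibition.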
Test [5] is described as follows: NCI Yeast Anticancer Drug Screen. Data for the bub3 strain (AID 167). The note with it: S. cerevisiae bub3 mutant strain, stronger effect = higher value. Summed up:
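Inhibition values come from growth of compound-treated mutant yeast normalised to vehicle-treated controls.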

A short description of test [6]: NCI Yeast Anticancer Drug Screen. Data for the mlh1 rad18 strain (AID 175). The note with it: S. cerevisiae mlh1 rad18 strain growth inhibition, stronger effect = higher value. Summed up:
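Read-out is yeast growth inhibition, calculated against vehicle-only controls. The compound was applied to a strain engineered with DNA damage repair alterations.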

[7] abbreviates: at 5.0 µM (retest, dose inferred, filed as 0.5).
The mark [8] stands for this setting: at 50.0 µM (retest, dose inferred, filed as 5.0).

With `O=[N+]([O-])c1cc([N+](=O)[O-])c(Cl)cc1F`, the growth inhibition in test [1] (setting [7]) is 99% (active); in test [1] (setting [8]) it was 99% (active); in test [1] (at 50.0 µM), 81% (active); in test [2] (setting [7]), 99% (active); in test [2] (setting [8]) it was 99% (active); in test [2] (at 50.0 µM), 59.7% (inactive). The growth inhibition in test [3] (setting [7]) was 99% (active); in test [3] (setting [8]) it was 99% (active); in test [3] (at 50.0 µM) it was 78.2% (active); in test [4] (setting [7]), 98% (active); in test [4] (setting [8]), 99% (active); in test [4] (at 50.0 µM), -3.25% (inactive). Also, the growth inhibition was 99% (active) in test [5] (setting [7]); 99% (active) in test [5] (setting [8]); 87.5% (active) in test [5] (at 50.0 µM); 99% (active) in test [6] (setting [7]); 99% (active) in test [6] (setting [8]); 98.6% (active) in test [6] (at 50.0 µM).

For the molecule `C[n+]1ccccc1-c1nc(-c2cccc[n+]2C)nc(-c2cccc[n+]2C)n1`, the growth inhibition in test [1] (setting [7]) was 37% (inactive); in test [1] (setting [8]), 75% (active); in test [1] (at 50.0 µM), 56.6% (inactive); in test [2] (setting [7]), 46% (inactive); in test [2] (setting [8]), 57% (inactive); in test [2] (at 50.0 µM), 49.6% (inactive). Also, the growth inhibition was 23% (inactive) in test [3] (setting [7]); 69% (inactive) in test [3] (setting [8]); 79.6% (active) in test [3] (at 50.0 µM); 14% (inactive) in test [4] (setting [7]); 51% (inactive) in test [4] (setting [8]); 21.9% (inactive) in test [4] (at 50.0 µM). The growth inhibition is 19% (inactive) in test [5] (setting [7]); 73% (active) in test [5] (setting [8]); 44.9% (inactive) in test [5] (at 50.0 µM); 37% (inactive) in test [6] (setting [7]); 82% (active) in test [6] (setting [8]); 84.2% (active) in test [6] (at 50.0 µM).

With `N=C(N)SCc1ccc(Cl)c2ccccc12` (tested in a mixture with another compound), the growth inhibition in test [1] (setting [7]) is 12% (inactive) and 8% (inactive); in test [1] (setting [8]) it was 94% (active) and 60% (inactive); in test [1] (at 50.0 µM) it was 98.8% (active) and 90% (active); in test [2] (setting [7]) it was 1% (inactive) and -15% (inactive); in test [2] (setting [8]) it was 58% (inactive) and 35% (inactive); in test [2] (at 50.0 µM), 98.6% (active) and 89.5% (active). Also, the growth inhibition was -6% (inactive) and -9% (inactive) in test [3] (setting [7]); 93% (active) and 51% (inactive) in test [3] (setting [8]); 98.5% (active) and 92.5% (active) in test [3] (at 50.0 µM); -40% (inactive) and -1% (inactive) in test [4] (setting [7]); 94% (active) and 38% (inactive) in test [4] (setting [8]); 94.8% (active) and 57% (inactive) in test [4] (at 50.0 µM). The growth inhibition in test [5] (setting [7]) is -21% (inactive) and -5% (inactive); in test [5] (setting [8]), 72% (active) and 66% (inactive); in test [5] (at 50.0 µM) it was 98.2% (active) and 92.8% (active); in test [6] (setting [7]) it was 2% (inactive) and -3% (inactive); in test [6] (setting [8]) it was 91% (active) and 88% (active); in test [6] (at 50.0 µM), 98.7% (active) and 96% (active).

For the molecule `CN(C)CCN(C)P12(Oc3ccccc3O1)Oc1c(Cl)c(Cl)c(Cl)c(Cl)c1O2`, the growth inhibition was -8% (inactive) in test [1] (setting [7]); 6% (inactive) in test [1] (setting [8]); 99% (active) in test [1] (at 50.0 µM); 9% (inactive) in test [2] (setting [7]); 14% (inactive) in test [2] (setting [8]); 99.2% (active) in test [2] (at 50.0 µM). Further, the growth inhibition was -10% (inactive) in test [3] (setting [7]); 9% (inactive) in test [3] (setting [8]); 99% (active) in test [3] (at 50.0 µM); -19% (inactive) in test [4] (setting [7]); 22% (inactive) in test [4] (setting [8]); 99.1% (active) in test [4] (at 50.0 µM). Also, the growth inhibition was -10% (inactive) in test [5] (setting [7]); 12% (inactive) in test [5] (setting [8]); 99.1% (active) in test [5] (at 50.0 µM); 0% (inactive) in test [6] (setting [7]); 16% (inactive) in test [6] (setting [8]); 97.6% (active) in test [6] (at 50.0 µM).

In the case of `CCC1CC2CCC(O2)C(C)C(=O)OC(C)CC2CCC(O2)C(C)C(=O)OC(CC)CC2CCC(O2)C(C)C(=O)OC(C)CC2CCC(O2)C(C)C(=O)O1` (configuration not stated), the growth inhibition in test [1] (setting [7]) was -7% (inactive); in test [1] (setting [8]), 71% (active); in test [1] (at 50.0 µM) it was 82.3% (active); in test [2] (setting [7]), 23% (inactive); in test [2] (setting [8]) it was 88% (active); in test [2] (at 50.0 µM) it was 84.5% (active). Also, the growth inhibition was -1% (inactive) in test [3] (setting [7]); 74% (active) in test [3] (setting [8]); 80.7% (active) in test [3] (at 50.0 µM); 25% (inactive) in test [4] (setting [7]); 79% (active) in test [4] (setting [8]); 66.2% (inactive) in test [4] (at 50.0 µM). The growth inhibition was -4% (inactive) in test [5] (setting [7]); 79% (active) in test [5] (setting [8]); 79.2% (active) in test [5] (at 50.0 µM); -15% (inactive) in test [6] (setting [7]); 85% (active) in test [6] (setting [8]); 73.2% (active) in test [6] (at 50.0 µM).

For `NC(=O)CNCc1ccc([As]=O)cc1` (configuration not stated), the growth inhibition in test [1] (setting [7]) was 2% (inactive); in test [1] (setting [8]) it was 1% (inactive); in test [1] (at 50.0 µM) it was 72.8% (active); in test [2] (setting [7]) it was 3% (inactive); in test [2] (setting [8]) it was -2% (inactive); in test [2] (at 50.0 µM) it was 50.1% (inactive). The growth inhibition in test [3] (setting [7]) is 0% (inactive); in test [3] (setting [8]), -2% (inactive); in test [3] (at 50.0 µM), 71.1% (active); in test [4] (setting [7]) it was 1% (inactive); in test [4] (setting [8]) it was 3% (inactive); in test [4] (at 50.0 µM), 10.4% (inactive). For the same molecule, the growth inhibition was 3% (inactive) in test [5] (setting [7]); 8% (inactive) in test [5] (setting [8]); 74.2% (active) in test [5] (at 50.0 µM); 12% (inactive) in test [6] (setting [7]); -6% (inactive) in test [6] (setting [8]); 69.5% (inactive) in test [6] (at 50.0 µM).

Regarding `c1ccc2c(c1)c1cccc3c4c5ccccc5c5cccc(c2c13)c54`, the growth inhibition in test [1] (setting [7]) is -1% (inactive); in test [1] (setting [8]), -1% (inactive); in test [1] (at 50.0 µM) it was 1.9% (inactive); in test [2] (setting [7]), -2% (inactive); in test [2] (setting [8]) it was 0% (inactive); in test [2] (at 50.0 µM), 15.7% (inactive). Also, the growth inhibition was -2% (inactive) in test [3] (setting [7]); -1% (inactive) in test [3] (setting [8]); 11.4% (inactive) in test [3] (at 50.0 µM); 1% (inactive) in test [4] (setting [7]); -5% (inactive) in test [4] (setting [8]); 78.1% (active) in test [4] (at 50.0 µM). The growth inhibition in test [5] (setting [7]) is 0% (inactive); in test [5] (setting [8]) it was 1% (inactive); in test [5] (at 50.0 µM), -1.25% (inactive); in test [6] (setting [7]), -3% (inactive); in test [6] (setting [8]), -2% (inactive); in test [6] (at 50.0 µM), 14.6% (inactive).

For `C/C(=N\Nc1ccccn1)C1CC[N-]C2C(O)CCCC12.C/C(=N\Nc1ccccn1)C1CC[N-]C2C(O)CCCC12.[Cu+2]` (configuration not stated), the growth inhibition in test [1] (setting [7]) was 98% (active); in test [1] (setting [8]), 98% (active); in test [1] (at 50.0 µM) it was 99% (active); in test [2] (setting [7]), 99% (active); in test [2] (setting [8]), 99% (active); in test [2] (at 50.0 µM), 99.5% (active). For the same molecule, the growth inhibition in test [3] (setting [7]) was 98% (active); in test [3] (setting [8]), 99% (active); in test [3] (at 50.0 µM), 99.4% (active); in test [4] (setting [7]) it was 98% (active); in test [4] (setting [8]), 97% (active); in test [4] (at 50.0 µM), 98.9% (active). In addition, the growth inhibition was 99% (active) in test [5] (setting [7]); 98% (active) in test [5] (setting [8]); 99% (active) in test [5] (at 50.0 µM); 99% (active) in test [6] (setting [7]); 98% (active) in test [6] (setting [8]); 99.3% (active) in test [6] (at 50.0 µM).

For `CC(C)CCCC(C)CCC1C(=O)NC(=O)NC1=O` (configuration not stated), the growth inhibition in test [1] (setting [7]) is 6% (inactive); in test [1] (setting [8]), 23% (inactive); in test [1] (at 50.0 µM), -6.75% (inactive) and 8.2% (inactive); in test [2] (setting [7]) it was -17% (inactive); in test [2] (setting [8]), 4% (inactive); in test [2] (at 50.0 µM) it was -0.5% (inactive) and -2.3% (inactive). Also, the growth inhibition in test [3] (setting [7]) is -6% (inactive); in test [3] (setting [8]) it was 21% (inactive); in test [3] (at 50.0 µM) it was -8.05% (inactive) and 38.9% (inactive); in test [4] (setting [7]), -1% (inactive); in test [4] (setting [8]) it was 3% (inactive); in test [4] (at 50.0 µM), -31.1% (inactive) and -44.4% (inactive). Also, the growth inhibition is -3% (inactive) in test [5] (setting [7]); -3% (inactive) in test [5] (setting [8]); -5.55% (inactive) and -18.1% (inactive) in test [5] (at 50.0 µM); 13% (inactive) in test [6] (setting [7]); 48% (inactive) in test [6] (setting [8]); 2.7% (inactive) and -0.7% (inactive) in test [6] (at 50.0 µM).
